For some assays here: Potency and affinity values are given separately.
Experiments:
Parameters in all cases: scale not given: direction of the effect not stated beside the values
[1] = molecular target: Protein translocase subunit SecA (Escherichia coli (strain K12)) (UniProt P10408); assay: Assay to Identify E. coli SecA ATPase Inhibitors; type: functional; conditions: 30 µM
[2] = molecular target: T1, Ubiquitin-activating enzyme e1, putative (Leishmania donovani (strain BPK282A1)) (UniProt E9BSI1); assay: Leishmania donovani Ubiquitin Activating Enzyme (LdE1); type: functional; conditions: 30 µM
T1 sequence (whole entry): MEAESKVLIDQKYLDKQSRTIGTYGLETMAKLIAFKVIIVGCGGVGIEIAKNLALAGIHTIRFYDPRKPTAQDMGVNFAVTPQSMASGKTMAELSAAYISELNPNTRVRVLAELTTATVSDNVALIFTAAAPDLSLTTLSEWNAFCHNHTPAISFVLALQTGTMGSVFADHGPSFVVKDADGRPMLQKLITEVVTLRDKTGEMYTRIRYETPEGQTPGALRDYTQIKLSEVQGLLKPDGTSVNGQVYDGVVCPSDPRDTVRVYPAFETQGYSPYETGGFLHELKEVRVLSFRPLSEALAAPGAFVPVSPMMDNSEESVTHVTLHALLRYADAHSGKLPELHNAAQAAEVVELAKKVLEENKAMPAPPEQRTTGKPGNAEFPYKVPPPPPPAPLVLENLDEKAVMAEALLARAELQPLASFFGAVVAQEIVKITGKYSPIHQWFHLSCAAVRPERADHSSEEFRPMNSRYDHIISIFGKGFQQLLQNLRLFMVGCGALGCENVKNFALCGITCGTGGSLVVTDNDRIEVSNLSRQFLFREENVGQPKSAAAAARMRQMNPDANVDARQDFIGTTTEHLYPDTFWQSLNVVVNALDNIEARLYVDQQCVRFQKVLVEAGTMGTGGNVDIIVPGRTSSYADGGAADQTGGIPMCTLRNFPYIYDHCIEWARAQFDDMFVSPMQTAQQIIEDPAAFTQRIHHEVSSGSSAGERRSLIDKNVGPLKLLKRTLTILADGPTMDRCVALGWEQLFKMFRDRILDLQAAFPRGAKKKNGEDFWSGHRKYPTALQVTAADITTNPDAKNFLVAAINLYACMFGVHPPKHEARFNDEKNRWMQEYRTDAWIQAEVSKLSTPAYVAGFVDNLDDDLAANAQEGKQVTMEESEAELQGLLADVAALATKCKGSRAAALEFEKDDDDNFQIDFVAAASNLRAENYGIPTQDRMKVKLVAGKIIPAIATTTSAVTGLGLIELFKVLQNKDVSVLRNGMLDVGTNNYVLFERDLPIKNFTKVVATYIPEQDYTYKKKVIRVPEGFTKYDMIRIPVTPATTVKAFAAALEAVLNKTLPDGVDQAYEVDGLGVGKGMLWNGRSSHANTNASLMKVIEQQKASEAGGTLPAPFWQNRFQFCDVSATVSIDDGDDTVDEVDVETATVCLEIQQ

[3] = molecular target: AMP-activated protein kinase, AMPK (Homo sapiens) (UniProt P54646+O43741+P54619+Q9UGJ0+Q9Y478+Q13131+Q9UGI9); assay: AMP-dependent Kinase enzyme assay. An in vitro enzyme assay that detects ADP turnover that is directly proportional to AMPK activity. This uses naive AMPK that is activated during the assay with MK-8722; type: functional; conditions: 30 µM
[4] = molecular target: Sialic acid-binding Ig-like lectin 9 (Homo sapiens) (UniProt Q9Y336); assay: Hs-Siglec9 ALPHAscreen SOP 20170721; conditions: 10 µM
Trypanosoma cruzi = assay: Trypanosoma cruzi phosphomannomutase and mannose-1-phosphate guanylyltransferase assay; type: functional; conditions: 10 µM
[5] = molecular target: T2, Arginase-2, mitochondrial (Homo sapiens) (UniProt P78540); assay: in vitro enzyme assay to detect the production of urea directly proportional to the activity of Arginase II; type: functional; conditions: 33.3 µM; note: in the data most compounds retested in dose-response had high values
T2 sequence (whole entry): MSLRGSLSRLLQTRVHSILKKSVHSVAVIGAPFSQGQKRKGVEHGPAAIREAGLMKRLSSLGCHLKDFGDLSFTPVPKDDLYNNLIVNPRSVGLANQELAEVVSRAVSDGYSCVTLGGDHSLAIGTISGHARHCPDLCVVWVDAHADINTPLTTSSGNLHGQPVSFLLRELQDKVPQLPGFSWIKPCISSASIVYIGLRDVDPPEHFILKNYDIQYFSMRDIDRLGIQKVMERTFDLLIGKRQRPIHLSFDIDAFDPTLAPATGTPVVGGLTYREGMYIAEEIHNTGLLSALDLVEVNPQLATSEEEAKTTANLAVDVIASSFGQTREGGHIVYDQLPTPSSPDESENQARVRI

[6] = molecular target: T3, Proteasome subunit beta (Trypanosoma cruzi) (UniProt O96673); assay: Trypanosoma cruzi proteasome chymotrypsin-like activity (TcProtChymo) assay.; note: in the data most compounds retested in dose-response had high values; type: functional; conditions: 9.37 µM
T3 sequence (whole entry): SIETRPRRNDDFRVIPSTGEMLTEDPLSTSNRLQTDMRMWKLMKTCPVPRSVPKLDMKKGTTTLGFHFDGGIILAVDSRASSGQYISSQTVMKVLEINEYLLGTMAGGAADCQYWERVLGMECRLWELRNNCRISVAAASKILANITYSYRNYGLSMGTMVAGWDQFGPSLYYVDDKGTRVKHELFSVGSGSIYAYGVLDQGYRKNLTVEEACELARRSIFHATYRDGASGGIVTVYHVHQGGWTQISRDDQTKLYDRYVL

Homo sapiens = species on record: Homo sapiens; assay: To identify inhibition of the IFN signalling (Jak-Stat) pathway via expression of an eGFP reporter gene under the control of an IFN-stimulated response element (ISRE) containing MxA promoter.; type: functional; conditions: 30 µM
[7] = molecular target: T4, Tyrosyl-tRNA synthetase, putative (Trypanosoma cruzi (strain CL Brener)) (UniProt Q4DSP6); assay: Trypanosoma cruzi tyrosyl tRNA synthetase (TcYRS) _High Tyrosine SOP; type: functional; conditions: 30 µM; note: in the data most compounds retested in dose-response had high values
T4 sequence (whole entry): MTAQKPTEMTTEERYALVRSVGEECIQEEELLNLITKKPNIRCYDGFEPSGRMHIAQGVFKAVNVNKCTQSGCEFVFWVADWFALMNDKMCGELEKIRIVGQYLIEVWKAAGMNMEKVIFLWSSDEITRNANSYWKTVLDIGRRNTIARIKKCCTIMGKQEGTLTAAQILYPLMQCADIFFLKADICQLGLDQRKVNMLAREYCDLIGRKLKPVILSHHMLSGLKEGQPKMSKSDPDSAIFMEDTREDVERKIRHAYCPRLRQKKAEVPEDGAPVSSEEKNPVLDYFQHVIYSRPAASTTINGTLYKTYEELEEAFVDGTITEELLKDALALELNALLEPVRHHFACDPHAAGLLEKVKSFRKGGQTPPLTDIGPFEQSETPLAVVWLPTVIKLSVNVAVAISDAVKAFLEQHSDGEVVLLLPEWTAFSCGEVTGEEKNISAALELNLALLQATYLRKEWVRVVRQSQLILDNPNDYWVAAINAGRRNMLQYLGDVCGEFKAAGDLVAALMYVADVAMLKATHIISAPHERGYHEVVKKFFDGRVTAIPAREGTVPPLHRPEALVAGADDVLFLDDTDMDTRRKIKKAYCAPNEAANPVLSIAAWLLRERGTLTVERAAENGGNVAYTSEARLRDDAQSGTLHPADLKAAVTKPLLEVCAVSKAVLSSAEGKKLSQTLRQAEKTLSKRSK

[8] = molecular target: T4, Tyrosyl-tRNA synthetase, putative (Trypanosoma cruzi (strain CL Brener)); assay: Trypanosoma cruzi tyrosyl tRNA synthetase (TcYRS) SOP; type: functional; conditions: 30 µM
[9] = molecular target: Chromo domain-containing protein 1 (Saccharomyces cerevisiae (strain ATCC 204508 / S288c) (Baker's yeast)) (UniProt P32657); assay: ScCHD-1 Enzyme Inhibition Assay; type: functional; conditions: 30 µM; note: in the data most compounds retested in dose-response had high values
Sequence of Chromo domain-containing protein 1 (Saccharomyces cerevisiae (strain ATCC 204508 / S288c) (Baker's yeast)) (P32657 whole entry, the tested form may be a part): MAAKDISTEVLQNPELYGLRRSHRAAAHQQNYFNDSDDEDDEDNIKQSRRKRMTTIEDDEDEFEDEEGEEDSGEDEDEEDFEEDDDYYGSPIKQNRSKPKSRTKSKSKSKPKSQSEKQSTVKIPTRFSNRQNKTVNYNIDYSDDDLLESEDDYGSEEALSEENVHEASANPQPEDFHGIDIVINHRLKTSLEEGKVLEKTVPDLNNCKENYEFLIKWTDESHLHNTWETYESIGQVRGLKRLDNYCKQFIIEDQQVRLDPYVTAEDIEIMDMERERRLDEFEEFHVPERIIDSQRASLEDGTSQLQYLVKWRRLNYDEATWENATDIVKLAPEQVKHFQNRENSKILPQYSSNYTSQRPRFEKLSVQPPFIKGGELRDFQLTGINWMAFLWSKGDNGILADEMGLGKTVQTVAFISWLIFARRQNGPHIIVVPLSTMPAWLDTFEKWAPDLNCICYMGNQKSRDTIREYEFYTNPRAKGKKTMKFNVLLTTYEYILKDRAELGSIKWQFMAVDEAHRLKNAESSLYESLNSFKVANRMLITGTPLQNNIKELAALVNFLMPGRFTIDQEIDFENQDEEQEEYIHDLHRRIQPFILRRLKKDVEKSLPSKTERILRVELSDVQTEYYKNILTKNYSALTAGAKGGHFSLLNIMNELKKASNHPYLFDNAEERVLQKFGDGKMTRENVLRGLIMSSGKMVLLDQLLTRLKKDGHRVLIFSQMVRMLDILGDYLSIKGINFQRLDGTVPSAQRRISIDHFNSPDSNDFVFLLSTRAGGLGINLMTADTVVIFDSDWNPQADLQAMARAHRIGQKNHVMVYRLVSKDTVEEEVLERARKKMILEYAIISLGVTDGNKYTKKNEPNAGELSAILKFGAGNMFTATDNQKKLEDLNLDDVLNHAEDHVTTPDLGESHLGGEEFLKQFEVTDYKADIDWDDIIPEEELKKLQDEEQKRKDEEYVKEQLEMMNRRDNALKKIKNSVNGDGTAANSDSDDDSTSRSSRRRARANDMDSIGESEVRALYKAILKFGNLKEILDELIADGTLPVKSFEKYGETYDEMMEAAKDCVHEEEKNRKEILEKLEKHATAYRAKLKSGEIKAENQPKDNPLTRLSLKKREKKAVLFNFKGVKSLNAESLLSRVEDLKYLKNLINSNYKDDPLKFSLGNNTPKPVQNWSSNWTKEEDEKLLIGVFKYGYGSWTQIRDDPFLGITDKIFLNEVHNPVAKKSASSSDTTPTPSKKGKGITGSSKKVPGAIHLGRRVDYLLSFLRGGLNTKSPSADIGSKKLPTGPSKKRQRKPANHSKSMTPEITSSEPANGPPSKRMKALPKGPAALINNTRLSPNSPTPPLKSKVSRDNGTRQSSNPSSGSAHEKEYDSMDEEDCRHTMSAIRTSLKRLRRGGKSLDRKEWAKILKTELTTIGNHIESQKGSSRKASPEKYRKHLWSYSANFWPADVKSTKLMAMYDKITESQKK

Sequence of Sialic acid-binding Ig-like lectin 9 (Homo sapiens) (Q9Y336 whole entry): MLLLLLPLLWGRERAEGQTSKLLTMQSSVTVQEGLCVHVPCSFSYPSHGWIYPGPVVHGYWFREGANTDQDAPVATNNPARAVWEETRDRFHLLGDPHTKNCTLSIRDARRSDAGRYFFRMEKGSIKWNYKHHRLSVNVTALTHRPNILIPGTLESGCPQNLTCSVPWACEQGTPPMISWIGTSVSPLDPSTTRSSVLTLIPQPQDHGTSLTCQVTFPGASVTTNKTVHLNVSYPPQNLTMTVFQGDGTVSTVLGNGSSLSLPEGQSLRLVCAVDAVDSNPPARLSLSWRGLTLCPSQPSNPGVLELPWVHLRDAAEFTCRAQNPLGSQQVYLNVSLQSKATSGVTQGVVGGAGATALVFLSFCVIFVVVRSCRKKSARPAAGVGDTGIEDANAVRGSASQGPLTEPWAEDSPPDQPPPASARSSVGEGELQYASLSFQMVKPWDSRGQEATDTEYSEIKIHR
Sequence of Protein translocase subunit SecA (Escherichia coli (strain K12)) (P10408 whole entry): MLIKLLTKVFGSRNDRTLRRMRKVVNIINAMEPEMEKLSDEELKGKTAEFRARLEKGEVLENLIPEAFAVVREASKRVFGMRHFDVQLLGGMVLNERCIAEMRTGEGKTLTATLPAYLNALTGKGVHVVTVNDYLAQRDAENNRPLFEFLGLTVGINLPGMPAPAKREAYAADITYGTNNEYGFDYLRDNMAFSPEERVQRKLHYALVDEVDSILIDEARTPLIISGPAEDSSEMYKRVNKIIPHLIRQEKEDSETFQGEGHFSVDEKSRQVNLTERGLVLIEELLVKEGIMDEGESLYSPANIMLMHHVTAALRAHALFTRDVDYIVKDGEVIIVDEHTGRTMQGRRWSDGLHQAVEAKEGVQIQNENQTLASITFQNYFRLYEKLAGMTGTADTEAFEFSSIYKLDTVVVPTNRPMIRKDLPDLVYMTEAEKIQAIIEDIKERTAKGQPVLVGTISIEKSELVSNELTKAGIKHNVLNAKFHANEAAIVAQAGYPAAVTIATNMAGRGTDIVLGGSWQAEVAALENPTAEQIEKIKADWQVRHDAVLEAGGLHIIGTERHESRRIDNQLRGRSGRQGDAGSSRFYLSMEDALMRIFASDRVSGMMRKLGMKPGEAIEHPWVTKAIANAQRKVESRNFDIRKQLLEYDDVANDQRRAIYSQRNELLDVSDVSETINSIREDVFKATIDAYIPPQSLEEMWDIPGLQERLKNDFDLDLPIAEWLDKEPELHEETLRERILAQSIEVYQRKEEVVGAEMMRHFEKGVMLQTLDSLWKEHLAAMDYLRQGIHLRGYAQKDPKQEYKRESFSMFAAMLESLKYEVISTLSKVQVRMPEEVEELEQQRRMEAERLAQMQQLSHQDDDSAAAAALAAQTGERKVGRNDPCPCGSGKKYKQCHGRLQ

SMILES | Percent Effect [1] | Percent Effect [2] | Percent Effect [3] | Percent Effect [4] | Percent Effect (Trypanosoma cruzi) | Percent Effect [5] | Percent Effect [6] | Percent Effect (Homo sapiens) | Percent Effect [7] | Percent Effect [8] | Percent Effect [9]
Cc1cnc(CN(C)C2CCN(CC(=O)Nc3nncs3)C2)o1 (stereo unspecified) | -0.539% | 22.8% | -11% | -8.69% | -2.74% | 1.14% | 5% | 5.59% | 12.3% | 21.5% | -9.12%
CCn1ccnc1CN1CCCN(C(=O)Cn2nc(C)cc2C)CC1 | -2.55% | 0% | 9.91% | -9.39% | 1.08% | -0.21% | 3.31% | -12.9% | -1.91% | 0% | -14.3%
COC(=O)C(NC(=O)COC1CCCC1)c1cc(F)ccc1F (stereo unspecified) | -6.55% | 7.79% | -4.98% | 20.1% | 5.06% | -7.83% | 2.7% | -0.885% | 4.85% | 21.9% | -9.9%
Cc1nc(NC(=O)CN2CCc3c(nc(C(C)C)n3C)C2)sc1C | -3.02% | 5.41% | -2.02% | 11% | 8.69% | -1.43% | 19.8% | 15% | 6.88% | 19.5% | -1.68%
CCC(=O)N1CCC2(COCc3c(C)nc(N(C)C)nc32)C1 (stereo unspecified) | -9.59% | 0% | 0.948% | 16.9% | -0.586% | -0.417% | 10.7% | 4.78% | 0% | 3.66% | -4.5%
CC(=O)N1CCO[C@@H]2CN(C(=O)c3cc(C)oc3C)CC[C@@H]2C1 | -6.41% | 10.8% | -31.2% | -10.6% | -1.07% | 0.319% | 7.75% | 19.1% | 0% | 0% | -3.96%
CC(OCC1CC1)C(=O)N1CCCN(c2ncccc2C#N)CC1 (stereo unspecified) | -5.69% | 23.7% | -5.36% | -8.93% | -0.0934% | -8.99% | 2.79% | -5.09% | 6.4% | -8.64% | -5.69%
CC(C)N1CCC(Cc2cc(-c3ccccc3C(=O)O)ncn2)CC1 | -1.66% | 52.7% | 4.35% | -7.29% | -0.988% | 2.09% | 5.3% | 17.4% | 4.3% | 6.49% | -7.12%
CC1CCN(c2ncc3c(n2)CN(c2ccc4c(c2)OCO4)C3=O)CC1 | -4.8% | 7.79% | -3.15% | 7.77% | 0.492% | -9.65% | 14.1% | -2.83% | 5.38% | 11.1% | 1.03%
COc1ccccc1C(O)CNC(=O)NCc1cccnc1OC (stereo unspecified) | -5.38% | 12.7% | 3.02% | -9.15% | -7.84% | -0.38% | 6.63% | 30.3% | 1.48% | 13.9% | -5.07%
Fc1ccc(CN2CCCC(Cn3cncn3)C2)c2ncccc12 (stereo unspecified) | -5.33% | 5.2% | -0.904% | 8.63% | 1.67% | -1.38% | 12.2% | -1.67% | 5.38% | 11.1% | 1.09%
CC(=O)NCC(=O)N1CCOC2(CCCN(c3cccnc3)C2)C1 (stereo unspecified) | -5.02% | 2.7% | -2.24% | 1.82% | -6.05% | 0.833% | 15.3% | 7.03% | 8.91% | 6.1% | -2.32%
CC(=O)NC1CCCN(C(=O)c2ccc(Br)cc2O)C1 (stereo unspecified) | -4.72% | 8.11% | -9.01% | 7.98% | -2.92% | 1.6% | 5.95% | 3.4% | 6.4% | 16.1% | -2.5%
CC(C)Cc1cc(C(=O)NCc2nnc[nH]2)[nH]n1 | -3.85% | 7.89% | 11.2% | 7.63% | -3.02% | -4.73% | 13.1% | -0.467% | 1.06% | -2.6% | -1.14%
COc1ccc(CN2CCn3cc(Cn4cccn4)nc3C2)cc1 | -0.217% | 5.2% | 5.77% | -3.88% | -5.03% | -3.23% | 9.4% | -15% | 5.29% | -8.97% | -4.7%
Cc1nn(C)c(C)c1C1CCCN1Cc1cccc(C(N)=O)c1 (stereo unspecified) | 2.51% | 0% | -3.2% | 12.2% | -4.63% | 3.04% | 9.26% | 8.29% | 2.46% | -1.27% | 0.624%
